RORg inh – blocks mouse ROR gamma transcriptional activity; P51450; Drosophila S2 Gal4-RORgamma UAS-luciferase reporter, 20 h; Potency, µM (top dose mostly 53.6 µM), without a hit: top-dose activity change, negative = inhibition, hits mostly inhibitors; 310,000 compounds, 5.4% hits; AID 2551; note: potency is the fitted concentration of half-maximal effect; % is set by controls: 0 for no effect and ±100 for the full control effect; nearly all actives have a fitted effect of over 60% in size
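Drosophila Schneider cells stably carrying a metallothionein-driven Gal4 DBD–ROR gamma fusion and a UAS-Photinus luciferase reporter were exposed to compound for 1 hr, then induced with copper sulfate (700 uM final) for 20 hr at ambient temperature before luminescence reading.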
Gal4-VP16 FLuc – inhibits Gal4-VP16 luciferase reporter, ROR gamma counter-screen; Drosophila S2 Gal4-VP16 UAS-luciferase, luminescence, 20 h; Potency, µM (doses to about 53.6 µM), without a hit: at the top dose activity, negative = inhibition, most hits filed as inhibitors; 310,000 compounds, 3.5% hits;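 note: Gal4-VP16 expression switched on by copper sulfate through the metallothionein promoter; potency is the fitted concentration of half-maximal effect; % is set by controls: 0 for no effect and ±100 for the full control effect; nearly all actives have a fitted effect of over 50% in size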
CBFb-RUNX1 inh – CBF-beta/RUNX1 interaction disruption. Potency, µM (series often up to 59.8 µM), without a hit: at the top dose activity, negative = inhibition, most hits filed as inhibitors. 230,000 tested, under 10 active. Q01196+Q13951. AlphaScreen CBFb-His/RUNX1-biotin binding, biochemical; note: % of control where 0% means no effect
Target sequence (Q01196 whole entry, looked up): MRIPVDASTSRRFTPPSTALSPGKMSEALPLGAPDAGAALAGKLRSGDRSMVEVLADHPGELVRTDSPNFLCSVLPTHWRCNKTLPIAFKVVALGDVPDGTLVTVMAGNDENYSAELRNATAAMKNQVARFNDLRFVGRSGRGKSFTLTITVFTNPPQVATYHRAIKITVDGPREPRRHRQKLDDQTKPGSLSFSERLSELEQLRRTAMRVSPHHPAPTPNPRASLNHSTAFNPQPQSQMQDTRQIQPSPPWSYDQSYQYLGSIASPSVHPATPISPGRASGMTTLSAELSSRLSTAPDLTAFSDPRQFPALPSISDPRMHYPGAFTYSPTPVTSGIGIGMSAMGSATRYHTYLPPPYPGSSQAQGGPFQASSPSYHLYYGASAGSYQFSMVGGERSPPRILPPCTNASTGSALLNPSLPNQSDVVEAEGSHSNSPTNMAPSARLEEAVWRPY
Target sequence (Q13951 whole entry, looked up): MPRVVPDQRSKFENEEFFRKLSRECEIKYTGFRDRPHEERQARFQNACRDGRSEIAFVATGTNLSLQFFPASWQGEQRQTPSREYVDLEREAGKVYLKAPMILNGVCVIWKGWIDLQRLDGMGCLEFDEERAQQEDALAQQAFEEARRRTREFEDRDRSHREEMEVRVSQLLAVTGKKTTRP
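AlphaScreen proximity signal reports loss of binding between His-tagged CBF-beta and biotin-labelled RUNX1, each at 30 nM. Proteins are pre-associated for 20 minutes, compounds added for 15 minutes, then beads for 90 minutes, all at ambient temperature.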
MBNL1 CUG block – blocks human MBNL1 binding to CUG repeat RNA; Potency, µM (titrated, usually from 57.5 µM), for inactives: at the top dose activity change, negative = inhibition, actives largely listed as inhibitors; 280,000 compounds, 0.036% hits; AID 2675; TR-FRET MBNL1-His/biotin-(CUG)12 binding, 665/545 ratio; active = well fitted inhibition curve with a large enough effect in the signal ratio, with a control signal flat, not every such curve was filed as active; inconclusive = small, poorly fitted or top-dose-only effect, or effect the other way, or a change in a side signal; inactive = no such curve, though single readings can be large or run the other way; the % refers to the signal ratio; note: potency is the fitted concentration of half-maximal effect; % is set by controls: 0 for no effect and ±100 for the full control effect
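TR-FRET readout: Ex 340 nm, 665/545 nm emission ratio, normalized to buffer-only (basal) and MBNL1-(CUG)12 controls. Complex of MBNL1-His with Biotin-(CUG)12, compounds 92 nM–58 uM, incubated 60 min at room temperature.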
CtBP-E1A blk – inhibitors of CtBP/E1A interaction; AlphaScreen GST-E1A/His-CtBP binding, 1536-well; hits give low values; activity change, % (concentration not given with the values); 340,000 compounds, 0.49% hits; in the data active = activity change below about -65%; inconclusive = mostly about -30% to -63%; note: % is set by controls: 0 for no effect and ±100 for the full control effect
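Homogeneous bead-based format: GST-tagged E1A captured on glutathione donor beads, His-tagged CtBP on nickel acceptor beads; compounds precede bead addition by 2 h at 37 °C.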
Six1-Eya2 blk – inhibitors of human Six1/Eya2 interaction; Q15475+O00167; AlphaScreen GST-Six1/His-Eya2 binding, biochemical; hits give low values; activity change, % (no concentration beside the values); 360,000 compounds, 0.56% hits; in the data active = activity change below about -65%; inconclusive = mostly about -30% to -63%; note: % is set by controls: 0 for no effect and ±100 for the full control effect
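GST-Six1 + His-Eya2 (5X stock: 250/500 nM); Tris pH 8.0, 300 mM NaCl, 0.05% BSA, 0.02% Tween 20; GSH donor/Ni acceptor beads; 1 h 37 °C dark; AlphaScreen readout.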
* marks the source's active call; other numbers are inactive results; ? = inconclusive; . = not tested or not shown; [ ] = remark or other dose. A selection: hits, their analogues and other compounds. The true share with any hit is near 5.5%. Unless noted, calls come from the whole dose curve; as a rule, active = well fitted curve in the direction sought with a large enough effect; inconclusive = small, poorly fitted or top-dose-only effect, or another doubt; inactive = no such curve, though single readings can be large; an effect the other way counts as inactive or inconclusive.

SMILES | RORg inh | Gal4-VP16 FLuc | CBFb-RUNX1 inh | MBNL1 CUG block | CtBP-E1A blk | Six1-Eya2 blk
CCOC(=O)c1cnc(SCC(=O)NNC(=O)c2ccco2)nc1N | 29% | -5% | . | -1% | -2 | 6
COc1ccc2o/c(=N/NC(=O)c3cccs3)c(C(N)=O)cc2c1 | 27% | -2% | -9% | ? | -83* | ?
Cc1cccc(NC(=S)N(CCN(C)C)Cc2cccs2)c1 | 11µM* | -1%[10 µM] | 3% | -6% | -5 | -8
CCOC(=O)CNC(c1ccccc1)c1cc(Br)ccc1NC(=O)CCN1CCOCC1 (centres undefined) | ? | 8.9µM* | -23% | . | . | 1
CCC[C@H]1CC(=O)C=C(c2ccc(OC)cc2)ON1C(=O)OC(C)(C)C | . | . | . | . | -1 | -1
Cc1ccccc1OCCCCc1c(C)n[nH]c1C | ? | 13µM* | 4% | 1% | 2 | 0
CC(=O)NCCc1nc2cc(NC(=O)COc3cccc(C)c3)ccc2n1C | -18% | -21% | . | -1% | -1 | 1
O=C(NCc1cccs1)C1CC(=O)N(Cc2ccccc2)C1 (centres undefined) | . | . | . | . | -9 | 8
COc1cc(OC)c(OC)cc1/C=N/NC(=S)NCC1CCCO1 (centres undefined) | 6.3µM* | 14µM* | 3% | 11% | -11 | -10
OC(c1ccccc1)(c1ccccc1)C1CCN(C(=S)NCCc2ccccc2)CC1 | 13µM* | ? | -3% | 3% | 25 | -4
CCc1nnc(NC(=O)CCC(=O)Nc2ccc(C)cc2)s1 | 14% | -6% | . | ? | . | -15
C=C1C2CC[C@]3(CCC4[C@@]5(C)CCC[C@@]4(CN(CCO)C5)[C@@H]3C2)[C@@H]1O (some centres undefined) | 16% | -11% | -8% | . | . | .
CCOC(=O)c1nn(-c2ccccc2)c(C(=O)OCC)c1N | 1.3µM* | 2% | 8% | 7% | 10 | 2
Cc1ccc(C(=O)NC(=S)NNC(=O)c2ccccc2O)cc1 | 22% | -1% | . | 5% | -2 | -88*
O=C(NC1CCCCC1)C(c1ccccn1)N(C(=O)c1csnn1)c1ccccc1 (centres undefined) | 2% | -1% | . | -1% | 9 | 3
Cc1ccc(S(=O)(=O)N2C[C@]3(O)C[C@@H]4C(=O)N(c5ccccc5)C(=O)[C@@H]4C[C@]3(OC(=O)NCC3CCCCC3)C2)cc1 | . | . | . | . | -15 | 1
Cc1nn(-c2nc3ccccc3[nH]2)c(=O)c2ccccc12 | 0.18µM* | 0.32µM* | 8% | 0% | -4 | -3
CCCC(=O)NC(=S)Nc1cccc2c(O)cccc12 | 13µM* | ? | 0% | 19% | -15 | -9
CCOC(=O)CN(C(=O)CSc1nnc2c(n1)[nH]c1ccccc12)c1ccccc1 | 5% | -16% | 3% | 15% | ? | ?
O=C1C[C@@H](c2ccccc2Cl)N1S(=O)(=O)c1ccccc1[N+](=O)[O-] | -9% | 15% | 11% | . | . | .
CN(Cc1ccccc1)C(=O)c1ccc(NC(=O)Cc2ccc([N+](=O)[O-])cc2)cc1 | . | . | . | . | -6 | -12
CC(C)(C)c1ccccc1NC(=S)NC1CCCCC1 | 1.8µM* | 6.3µM* | -7% | 3% | -6 | -1
COc1ccc(S(=O)(=O)N2CCN(C/C=C/c3ccccc3)CC2)cc1NC(C)=O | 5% | -5% | . | 17% | -22 | -8
COc1ccc(-c2c(N)cnc(C(=O)O)c2C)c(OCc2ccccc2)c1OC | . | . | . | . | -8 | -82*
CC(C)N1CC(O)=C(c2nc3ccccc3[nH]2)C1=N | -18% | -6% | -9% | -9% | 0 | -9
SMILES | RORg inh | Gal4-VP16 FLuc | CBFb-RUNX1 inh | MBNL1 CUG block | CtBP-E1A blk | Six1-Eya2 blk
CCCn1c(NC(=O)c2ccco2)nc2ccccc21 | -3% | -10% | 14% | 1% | 9 | -8
CCCCCCCC/C=C/CCCCCCCCOP(=O)([O-])OCC[N+](C)(C)C | -5% | 3% | ? | . | . | .
O=C(Nc1nccs1)c1ccc(Br)s1 | 11µM* | ? | . | 78% | -7 | 0
O=C(Cn1cnc([N+](=O)[O-])n1)N/N=C/c1ccccc1O | 7.1µM* | ? | ? | ? | -95* | -92*
Cc1cccc(NC(=S)N(c2ccccc2)C(C)C)c1C | 14µM* | 25µM* | -3% | ? | 1 | 3
COc1ccc(C(=O)c2coc3c2C(=O)C(=O)c2ccccc2-3)cc1 | 11µM* | ? | -18% | ? | -13 | -10
[C-]#[N+]/C(C#N)=C\c1cc(C(C)(C)C)c(O)c(C(C)(C)C)c1 | 0.2µM* | 8.9µM* | -14% | . | . | .
CCN(Cc1ccccc1)S(=O)(=O)c1ccc(C(=O)N2CCN(c3nc4ccccc4s3)CC2)cc1 | ? | 22µM* | -11% | -2% | -1 | 1
Cc1ccccc1CS(=O)(=O)CCC(=O)NCCCN1CCN(c2ccccc2F)CC1 | 0% | 0% | 1% | -8% | -2 | 8
COC(=O)CCC(=O)OC1(C)C(=O)C=C2C=C(c3ccc(C#N)cc3)OC=C2C1=O (centres undefined) | 0% | 5% | -9% | . | . | .
CC(C)(C)OC(=O)C[C@H]1C/C=C\C[C@@H](CC(=O)N[C@@H](CO)Cc2ccccc2)C(=O)NCCOC1=O | . | . | . | . | 6 | 2
Cc1cccc(-c2ocnc2C(=O)N2CCN(C(=O)c3cccs3)CC2)c1 | 6% | 3% | . | 0% | 2 | -5
CCN1CSC(=S)N(Cc2ccccc2)C1 | 10µM* | 10µM* | . | -9% | -1 | 8
Cc1cc(=O)[nH]c(SCC(=O)c2ccc(C(C)C)cc2)n1 | 1.1µM* | ? | -3% | -6% | -1 | -1
CC(OC(=O)c1ccco1)C(=O)NC1CCCC1 (centres undefined) | -17% | 5% | . | -3% | 1 | 10
S=C(NCCCN1CCOCC1)N1CCN(c2cccc(Cl)c2)CC1 | 1% | 8% | . | -2% | -5 | -3
O=C(CNC(=O)c1ccco1)OCC(=O)c1ccc([N+](=O)[O-])cc1 | 19% | 4% | . | ? | 19 | 5
Cc1c(OCc2ccc(C(=O)O)cc2)ccc2c(-c3ccccc3)cc(=O)oc12 | 36% | 4% | 2% | -4% | 1 | -74*
O=C(NN=Cc1cccc2ccccc12)C(=O)NN=Cc1cccc2ccccc12 | . | . | . | . | -12 | 1
Cc1nn(Cc2ccc(C(=O)Nc3ccc(C(=O)OC(C)C)cc3)o2)c(C)c1Cl | 1.6µM* | 7% | 0% | 1% | 2 | 0
Cc1ccc(S(=O)(=O)Nc2c(O)ccc3ccccc23)cc1 | . | . | . | . | -4 | -9

Screens (PubChem)
